# Records with an inconclusive call do not appear. Values without a mark were called inactive. Calls come from the whole dose curve; as a rule, active = well fitted curve in the direction sought with a large enough effect; inconclusive = small, poorly fitted or top-dose-only effect, or another doubt; inactive = no such curve, though single readings can be large or run the other way.
# Molecular target: Metallo-beta-lactamase type 2 (Klebsiella pneumoniae) (UniProt C7C422)
# Assay: qHTS to identify inhibitors of the New Delhi Metallo-beta-lactamase (NDM): assay validation screen against the NCATS LOPAC Collection (AID 1794843);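 note: nitrocefin turnover by NDM-1 measured as 485 nm absorbance at plateau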
# Conditions: NDM-1 enzyme, nitrocefin hydrolysis, absorbance 485 nm; series mostly up to 38.4 µM; activity change, negative = inhibition: at the top concentration
# Outline: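 NDM-1 at 2 nM final in 50 mM HEPES pH 7.0 with 1 uM ZnSO4 and 0.01% Tween20 was preincubated with library compounds in DMSO. Nitrocefin (50 uM stock) was then added, and absorbance at 485 nm was read at the kinetic plateau.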
# % is set by controls: 0 for no effect and ±100 for the full control effect.
# Metallo-beta-lactamase type 2 (Klebsiella pneumoniae), sequence (C7C422 whole entry, looked up): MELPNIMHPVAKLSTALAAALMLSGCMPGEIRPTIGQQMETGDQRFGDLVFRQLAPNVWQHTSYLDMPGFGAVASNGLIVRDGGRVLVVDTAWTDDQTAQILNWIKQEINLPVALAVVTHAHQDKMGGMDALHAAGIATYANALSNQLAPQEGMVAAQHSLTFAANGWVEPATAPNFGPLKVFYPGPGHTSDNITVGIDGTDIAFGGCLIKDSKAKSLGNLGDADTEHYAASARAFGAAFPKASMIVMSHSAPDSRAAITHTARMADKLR
row,SMILES,"activity change, negative = inhibition [%]"
1,O=c1cc(O)cc(/C=C/c2ccc(O)c(O)c2)o1,-12.8
2,CC(N)(C(=O)O)c1ccc(C(=O)O)cc1 (stereo unspecified),-9.9
3,O=C(O)C1=CCCN(CCON=C(c2ccccc2)c2ccccc2)C1,-0.148
4,COCc1nc2c([nH]1)c(=O)n(C)c(=O)n2CC(C)C,-5.87
5,Cc1cc2c(cc1Cl)N(C(=O)Nc1ccnc3ccccc13)CC2,-3.91
6,Cc1nc2c(OCc3ccccc3)cccn2c1CC#N,8.12
7,CC1CCN(CC[C@H]2CCCN2S(=O)(=O)c2cccc(O)c2)CC1,-7.31
8,O=C(O)c1cc2cc(F)ccc2[nH]1,1.36
9,O=[N+]([O-])c1cccc2cn[nH]c12,2.37
10,CCSC(=N)N,0.717
11,CSC(=N)N,-11.6
12,CC(C)C[C@H](NC(=O)[C@H](O)[C@H](N)Cc1ccccc1)C(=O)O,-2.06
13,O=[N+]([O-])c1cccc2c(Br)[nH]nc12,3.69
14,Cc1ccc2c(c1)C(N1CCN(C)CC1)=Nc1cccnc1N2,0.78
15,CN(CC[C@@H](Oc1ccc(C(F)(F)F)cc1)c1ccccc1)CC(=O)O,-5.62
16,C=C1C(=O)O[C@@H]2[C@H]3O[C@]3(C)CCC=C(C)CC[C@@H]12,3.27
17,CCCN(CCc1ccccc1)C1CCc2c(O)cccc2C1 (stereo unspecified),-6.06
18,NCCCNCCCCNCCCN,-0.297

row,SMILES,"activity change, negative = inhibition [%]"
1,C=C(C)C1CC=C(C(=O)O)CC1 (stereo unspecified),-0.623
2,NCCNS(=O)(=O)c1cccc2c(Cl)cccc12,1.33
3,Nc1nc2[nH]c(=O)cnc2c(=O)[nH]1,0.0494
4,CCCn1c(=O)c(C)cn2nc(N)nc12,-0.53
5,O=c1cc(-c2ccccc2F)[nH]c2cc3c(cc12)OCO3,-8.45
6,OC1(c2ccc(Cl)cc2)CCN(Cc2c[nH]c3ccccc23)CC1,-1.65
7,OC[C@H]1NC[C@@H](O)[C@@H]1O,-4.2
8,O=c1[nH]c2ccccc2c2ccccc12,2.13
9,N#Cc1cc2nc(O)c(O)nc2cc1[N+](=O)[O-],0.717
10,Cn1c(=O)c2[nH]c(C3CCCC3)nc2n(C)c1=O,-2.55
11,c1ccc(CN2CCC3(CCCc4ccccc43)CC2)cc1,-1.69
12,CNc1cc(NS(=O)(=O)c2ccc(N)cc2)nc(NC)n1,18.4
13,Nc1ccc(N2C(=O)c3ccccc3C2=O)c(Cl)c1,-2.16
14,CC(=O)SC1CC2=CC(=O)CC[C@]2(C)C2CC[C@@]3(C)C(CC[C@@]34CCC(=O)O4)C12 (stereo partly specified),-2.62
15,N=C(N)SCCN,0.232
16,CCC1(O)CC2CN(CCc3c([nH]c4ccccc34)[C@@](C(=O)OC)(c3cc4c(cc3OC)N(C=O)C3[C@]45CCN4CC=C[C@@](CC)([C@@H](OC(C)=O)[C@]3(O)C(=O)OC)[C@H]45)C2)C1 (stereo partly specified),-5.5
17,COc1cc([C@@H]2c3cc4c(cc3[C@H](O)C3COC(=O)[C@@H]32)OCO4)cc(OC)c1OC (stereo partly specified),2.88
18,CC1=C(C(=O)O)N2C(=O)[C@@H](NC(=O)C(N)C3=CCC=CC3)[C@H]2SC1 (stereo partly specified),-2.75

# — PubChem BioAssay (NCATS)
